Compound activity as filed in PubChem.
PP5 inh = inhibitors of human protein phosphatase 5 (PP5). P53041. purified PP5c, OMFP substrate fluorescence. inhibition, % at 6.7 µM. 320,000 compounds, 0.18% hits;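 active = inhibition above the campaign's mean inhibition across all tested compounds plus 3 SD, cut at about 9.5% in these data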;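 also: 0% = DMSO only and 100% = 100 µM cantharidin control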
TMEM16A inh = inhibitors of mouse TMEM16A calcium-activated chloride channel; Q8BHY3; HEK293 TMEM16A/YFP iodide influx fluorescence, ionomycin; normalized B-score (activity score, 25-100; higher = stronger inhibition) at 10 µM; 310,000 compounds, 1.2% hits; AID 588511;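 active = ratio plate-corrected score three or more library SD toward inhibition, starting fluorescence score within five deviations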;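 also: score derived from kinetic fluorescence span divided by baseline fluorescence per well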
PREPL inhibitor = human PREPL enzyme inhibition | recombinant PREPL, fluorescence polarization activity-based probe | 320,000 compounds, 0.68% hits | inhibition, % at 5.96 µM | AID 2751; in the data active = inhibition above about 43%;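 also: 0% = enzyme with DMSO and 100% = wells lacking enzyme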
ANO1 activ = activators or potentiators of mouse TMEM16A chloride channel. Q8BHY3. HEK293 TMEM16A/YFP-H148Q/I152L, iodide quench fluorescence; hits give low values. B-score at 10 µM. 340,000 compounds, 0.3% hits. AID 623877;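 active = fluorescence-ratio B-score plate-corrected deviation score at least 3 library SD below zero, with starting fluorescence score within 5 deviations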;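 also: channel opened by trigger with iodide after compound preincubation; score built on the fluorescence ratio of max minus min over baseline; more negative score means more quench and so TMEM16A activation or potentiation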
PP1 inh = PP1-alpha (human) inhibition in PP5 counter-screen; P62136; purified PP1alpha, OMFP fluorescence; inhibition, % at 6.7 µM; 320,000 compounds, 0.9% hits; AID 2235;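 active = inhibition above the mean inhibition of all tested compounds plus 3 SD, computed separately for each screening campaign, cut at about 15% in these data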
DNA FID counter = fluorescent intercalator displacement, NS3 helicase counter-screen | inhibition, % at 7.9 µM | DNA fluorescent intercalator displacement, fluorescence | 290,000 compounds, 0.17% hits; in the data active = inhibition above about 37%;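 also: 0% = vehicle and 100% = reference compound; higher means more ethidium bromide displaced from hairpin DNA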
Starred values were filed as active, the others as inactive; i = inactive; nt = no result shown. The list is not random: actives were taken first. Their share in the collection is about 2.7%.

SMILES	PP5 inh	TMEM16A inh	PREPL inhibitor	ANO1 activ	PP1 inh	DNA FID counter
Cc1cc(C)n(-c2ccc(NN=C(C#N)C#N)cc2)n1	4	i	23	i	5	-8
CCCCCCC[n+]1ccc(-c2cc[n+](CCCCCCC)cc2)cc1	1	i	16	i	3	55*
COc1c2c(cc3c1OCO3)CCN(C)C2	1	i	-1	i	1	nt
COc1cc2c(c(OC)c1OC)-c1ccc(SC)c(=O)cc1C(NC(C)=O)CC2 (stereo unspecified)	nt	nt	nt	i	nt	nt
CN1CCC(N(C)c2nc(-c3ccccc3)nc3ccccc23)CC1	-1	i	1	i	1	63*
COc1ccc(OCC(=O)N2CCN(Cc3ccc(SC)cc3)CC2)cc1	1	100*	11	i	2	-21
COC1C(C)OC(OC2CC(C)(O)Cc3cc4c(c(O)c32)C(=O)c2c(O)cc3c(c2C4=O)OC2OC3(C)C(O)C(N(C)C)C2O)C(OC)C1(C)OC (stereo unspecified)	nt	nt	nt	i	nt	nt
CSc1ccc(C(=O)C2CCCN(Cc3cnc(SC)nc3)C2)cc1 (stereo unspecified)	0	25*	-10	i	5	0
COC(=O)C1=C(c2ccc(C(C)=O)cc2)C[C@@H]2CC[C@H]1N2C(=O)NCc1ccc(C(F)(F)F)cc1	1	nt	11	i	-4	nt
CCN1C(=O)NC(=O)/C(=C/c2cc(C)n(-c3sc(C)c(C)c3C#N)c2C)C1=O	0	i	1	i	0	-19
CCOC(=O)c1c(C)n(Cc2ccccc2)c2ccc(OCC(O)Cn3nc(C)cc3C)cc12 (stereo unspecified)	8	100*	4	i	4	-29
O=C1C2CCCN2C(c2cccc(Cl)c2)N1c1ccccn1 (stereo unspecified)	0	i	-2	i	-7	38*
CCOC(=O)c1c(C)n(Cc2ccccc2)c2ccc(OCC(O)CNC(C)(C)C)cc12 (stereo unspecified)	0	i	19	i	8	18
C=C(C=O)CC1CC(O)[C@]2(C)OC3CC4OC5C[C@]6(C)O[C@]7(C)CCC8OC9C[C@]%10(C)OC%11C(C)=CC(=O)OC%11CC%10OC9C[C@@H](C)C8OC7CC6O[C@]5(C)CC5OC5C4OC3CC2O1 (stereo partly specified)	3	i	-5	-8*	-3	-32
COc1ccc(-n2c(-c3ccc(C)cc3)nc3ccccc3c2=O)cc1	2	i	13	-4.9*	1	-21
CC(NCc1ccc(Cl)c(Cl)c1)C(O)c1ccccc1 (stereo unspecified)	0	i	9	i	-1	11
CCC1C=CC=CC[C@H](C)[C@@H](O)[C@](C)(O)C(=O)[C@@H](C)[C@H](O)[C@@H](C)C(=O)[C@H](C)[C@@H](O)[C@H](C)C=CC(=O)OC2[C@@H](C)C(CC1)OC1(CC[C@@H](C)C(C[C@H](C)O)O1)[C@@H]2C (stereo partly specified)	8	25*	7	nt	2	nt
C[C@H]1OC[C@@H](C[N+](C)(C)C)O1	1	i	4	-13*	0	-2
CCOC(=O)c1c(C)n(Cc2ccccc2)c2ccc(OCC(O)Cn3nc(C)nc3C)cc12 (stereo unspecified)	3	i	5	i	1	-27
Fc1ccc(C[n+]2c(-c3ccccc3)cc(-c3ccccc3)cc2-c2ccccc2)cc1	2	i	42	nt	3	nt
O=C1C2CCCN2C(c2ccc(Cl)c(Cl)c2)N1c1ccccn1 (stereo unspecified)	3	i	0	i	1	-2
CC1C(c2ccccc2)OC(=O)N1C (stereo unspecified)	nt	nt	nt	i	nt	nt
CCCCn1c(=O)c(C(=O)Nc2cnccn2)c(O)c2ccccc21	-2	100*	10	nt	-4	-3
CC1OC(C[N+](C)(C)C)CC1O (stereo unspecified)	0	i	-3	i	-1	nt
Cc1[nH]c2ccc(OC(F)(F)F)cc2c1CCNCc1ccc(Cl)cc1	nt	i	nt	i	nt	20
SMILES	PP5 inh	TMEM16A inh	PREPL inhibitor	ANO1 activ	PP1 inh	DNA FID counter
CC(C)[C@H]1C(=O)N2CCC[C@H]2[C@]2(O)O[C@](NC(=O)[C@@H]3C=C4c5cccc6[nH]cc(c56)C[C@H]4N(C)C3)(C(C)C)C(=O)N12	5	i	46*	i	1	-15
Oc1ccc(-[n+]2c(-c3ccccc3)cc(-c3ccccc3)cc2-c2ccccc2)cc1	1	i	37	i	5	nt
CCCC[N+]1(C)[C@@H]2CC(OC(=O)[C@H](CO)c3ccccc3)C[C@H]1[C@@H]1O[C@@H]12 (stereo partly specified)	1	i	-6	-10*	-2	-1
c1ccc2c(c1)[IH]c1ccccc1-2	nt	nt	nt	-5.8*	nt	nt
CCCCn1c(=O)c(C(=O)Nc2ccccc2C)c(O)c2ccccc21	1	i	9	i	-1	-8
CCOP(=O)(CCP(=O)(OCC)OCC)OCC.C[CH2][Sn]([Cl])([Cl])[CH2]C	nt	nt	nt	i	nt	nt
C#CC1(O)C=CC2C3CCC4=CC(=O)CCC4C3CCC21CC (stereo unspecified)	0	i	4	i	-1	-12
NC(Cc1cc(O)c(O)cc1O)C(=O)O (stereo unspecified)	0	i	67*	nt	69*	nt
CCOc1ccc(-c2cc(C)[n+](CCc3ccc(OC)c(OC)c3)c(-c3ccc(OCC)cc3)c2)cc1	nt	25*	nt	i	nt	30
C/C1=C\[C@@H](C)C/C=C/[C@H]2[C@@H]3O[C@]3(C)[C@@H](C)[C@H]3[C@H](Cc4c[nH]c5ccccc45)NC(=O)[C@]32C(=O)/C=C/C(=O)[C@@H]1O	1	100*	12	-11*	0	-51
CC(=O)OC1C(=O)OCC23CCC4(C)OC4C2OC2CC(OC(=O)C=CC=CC(=O)OCCC1C)C3(C)C21CO1 (stereo unspecified)	nt	nt	nt	i	nt	nt
Nc1ccccc1C(=O)OCCc1ccccc1	2	nt	6	i	1	nt
COc1ccc(OCC(=O)N2CCN(Cc3ccc4c(c3)OCO4)CC2)cc1	0	i	-1	i	-4	-14
COc1ccc(-[n+]2c(-c3ccccc3)cc(-c3ccccc3)cc2-c2ccccc2)cc1	1	100*	23	nt	0	nt
Cc1ccc(N2C(=O)NC(=O)/C(=C\c3cc(C)n(-c4sc5c(c4C#N)CCCC5)c3C)C2=O)cc1	5	25*	10	i	8	-12
COc1ccc(CN(CCc2c[nH]c3ccccc23)Cc2ccc(OC)cc2)cc1	nt	nt	nt	i	nt	nt
CCC(C)C1NC(=O)C(NC(=O)C(CC(C)C)N(C)C(=O)C2CCCN2C(=O)C(C)O)C(C)OC(=O)C(Cc2ccc(OC)cc2)N(C)C(=O)C2CCCN2C(=O)C(CC(C)C)NC(=O)[C@H](C)C(=O)[C@H](C(C)C)OC(=O)CC1O (stereo partly specified)	nt	nt	nt	i	nt	nt
Cc1ccc2c(c1)CC1(CN2C)C(=O)NC(=O)N(c2cc(C)ccc2C)C1=O (stereo unspecified)	-1	25*	3	i	-2	-6
CC(C)(C)c1cc([N+](=O)[O-])cc(C(C)(C)C)c1O	4	100*	0	nt	-1	-2
CC12CCC3c4ccc(OC(=O)N(CCCl)CCCl)cc4CCC3C1CCC2O (stereo unspecified)	nt	nt	nt	i	nt	nt
O=C(Nc1ccccc1)c1c(O)[nH]c(=S)[nH]c1=O	-6	i	12	i	16*	nt
Oc1c(Br)cc(Br)cc1Oc1ccc(Br)cc1Br	1	100*	-4	nt	2	0
CN[C@@H]1C[C@@H](c2ccc(Cl)c(Cl)c2)c2ccccc21	0	25*	-47	nt	1	22
